# Source: PubChem BioAssay (several laboratories)
# CYP2C19 activ = activators of human cytochrome P450 2C19; P33261; recombinant CYP2C19, luciferin-H EGE luminescence; hits give high values; 0 = fully inhibited enzyme, 1 = untreated enzyme; activation factor at 5 µM; 96,000 tested, under 10 active; AID 1025;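 active = activation factor of at least 2 at 5 µM in the primary screen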;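 also: 0 = wells with 2.5 mM tranylcypromine and 1 = vehicle-only wells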
# Target sequence (P33261 whole entry, looked up): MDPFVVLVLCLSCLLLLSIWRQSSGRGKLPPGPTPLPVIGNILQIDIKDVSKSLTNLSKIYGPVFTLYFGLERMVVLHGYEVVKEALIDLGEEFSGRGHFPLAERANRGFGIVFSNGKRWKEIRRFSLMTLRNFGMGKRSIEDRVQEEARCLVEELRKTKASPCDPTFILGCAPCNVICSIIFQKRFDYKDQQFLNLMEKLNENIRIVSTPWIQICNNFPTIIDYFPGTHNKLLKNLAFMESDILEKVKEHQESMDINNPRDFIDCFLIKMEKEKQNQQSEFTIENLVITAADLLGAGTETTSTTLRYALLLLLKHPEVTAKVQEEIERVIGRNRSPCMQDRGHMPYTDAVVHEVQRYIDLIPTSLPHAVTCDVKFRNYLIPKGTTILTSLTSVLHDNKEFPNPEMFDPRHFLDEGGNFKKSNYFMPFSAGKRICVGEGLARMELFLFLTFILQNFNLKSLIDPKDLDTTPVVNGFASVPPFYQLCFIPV
# sEH act = increases human soluble epoxide hydrolase activity; P34913; purified human sEH enzymatic activity, activator screen; hit rate 0.04% among 91,000; activation, % at 2 µM; AID 717; in the data active = activation above about 37%
# CYP2C19 inh = blocks human cytochrome P450 2C19 | hit rate 21% among 96,000 | CYP2C19 Supersomes, luciferin-H EGE luminescence, 30 min | AID 778 | inhibition, % at 5 µM;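 active = CYP2C19 inhibition above a set limit at 5 µM in the primary screen, cut at about 50% in these data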;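 also: plate controls were negative control wells for no effect and 2.5 mM tranylcypromine positive control for full effect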
# CYP2C9 activ = CYP2C9 (human) activation; P11712; recombinant CYP2C9, luciferin-H conversion, luminescence; hits give high values; factor 1 = untreated enzyme, 0 = blocked; activation factor at 5 µM; hit rate 1.4% among 96,000; AID 1024;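 active = activation factor of 2 or more for CYP2C9 at a 5 µM dose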;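 also: 0 = sulfaphenazole-blocked wells and 1 = vehicle-only wells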
# sEH inhibitor = inhibitors of human soluble epoxide hydrolase; hit rate 0.34% among 91,000; inhibition, % at 2 µM; P34913; recombinant human sEH enzymatic activity assay; in the data active = inhibition above about 80%
# CYP2C9 inh = blocks human cytochrome P450 2C9; CYP2C9 Supersomes, luciferin-H conversion, luminescence; inhibition, % at 5 µM; hit rate 20% among 96,000; AID 777;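 active = blocking of liver enzyme CYP2C9 beyond about 50% at 5 µM, limit read from the data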
# * marks the source's active call; other numbers are inactive results; . = no result shown. Most compounds without a hit are left out; they make up all but 27% or so of the library.
SMILES,CYP2C19 activ,sEH act,CYP2C19 inh,CYP2C9 activ,sEH inhibitor,CYP2C9 inh
O=C(COC(=O)Cc1ccc(S(=O)(=O)N2CCOCC2)s1)NCc1ccccc1,0.9,-5,5,0.9,6,6
O=C(NC12CCC(O)C(SC1)/C2=N/O)c1ccccc1 (stereo not drawn),1,6,-1,1,-8,-1
COc1cccc(Cn2cnc3c(NS(=O)(=O)c4cccc(Cl)c4Cl)c(C)c(C)cc32)c1,0.2,0,84*,0,2,96*
COc1cc(C(=O)OCC(=O)NC2CCCC2)cc(NC(=O)c2ccco2)c1OC,0.2,-4,78*,0.3,4,73*
CCc1cccc(OCC(=O)Nc2ccc(S(=O)(=O)Nc3onc(C)c3C)cc2)c1,0.9,.,7,0.2,.,80*
Cc1cc(Br)ccc1NC(=O)CN1C(=O)CCC1=O,0.9,12,12,0.8,-9,17
CCCC(=O)Nn1cnc2c(c1=O)C1(CCCCC1)Cc1ccccc1-2,0.5,-99,50*,0.4,99*,64*
CC(=O)Nc1ccc(-n2c(C)nc(=O)c(-c3ccccc3)c2C)cc1,1.1,-14,-7,1.1,14,-13
CCc1cc2ccccc2nc1SCC(=O)Nc1cc(C)on1,1,-2,5,1.2,2,-16
Cc1cccc(OCCCOc2cccc3cccnc23)c1C,0.4,8,56*,1.8,-6,-82
Cc1ccc(Oc2nc3ccccc3n3c(C)nnc23)c(C)c1,0.9,-4,11,0.9,6,14
O=c1[nH]c(CSc2nnc(COc3ccccc3)n2-c2ccccc2)nc2ccccc12,0.1,4,85*,0.1,-3,90*
CCOCCCN(C(=O)CNC(=O)c1ccco1)C(C(=O)NC1CCCC1)c1ccccc1C (stereo not drawn),1.1,.,-13,1.1,.,-9
O=Cc1cn(CC(=O)N2CCOCC2)c2ccccc12,.,4,.,.,-1,.
O=S(=O)(c1ccc(Oc2ccccc2)cc1)N1CCOCC1,0.6,5,42,0.4,-3,57*
C=CCc1ccccc1OCC(CN1CCCCC1)OC(C)=O (stereo not drawn),0.5,-9,53*,1,8,0
COc1ccccc1CNS(=O)(=O)c1cc(C)ccc1OC,0.1,8,90*,1.6,-2,-61
CN(c1ccccc1C(=O)O)S(=O)(=O)c1ccc2c3c(cccc13)C(=O)N2,.,-7,.,.,7,.
O=c1[nH]c(CSc2nnc(-c3cccnc3)n2C2CCCCC2)nc2ccccc12,0.4,-21,62*,0.9,23,7
Cc1cccc(S(=O)(=O)Nc2nc3ccccc3nc2NCc2ccco2)c1,0.7,10,26,0,-11,95*
O=C(NCC1CCCO1)c1ccc2c(=O)n(Cc3ccco3)c(SCC(=O)N3CCCC3)nc2c1 (stereo not drawn),1,4,2,0.5,-3,49
CCOCCn1c(CN2CCC(Cc3ccccc3)CC2)nc2c1c(=O)n(C)c(=O)n2C,0.8,-8,22,0.8,8,24
CCOC(=O)c1c(C)c(C(=O)NCCCN2CCCC2=O)c(C)n1CC,1.1,4,-8,1.1,-2,-10
COc1ccc(OC)c(S(=O)(=O)N2CCC(C(=O)NCc3ccccc3)CC2)c1,0.7,-23,25,3.7*,22,-268
Cc1ccc(Cn2nc(C)c(NC(=O)c3cc(-c4ccc5c(c4)OCO5)on3)c2C)cc1,0.8,14,24,0.5,-13,53*
SMILES,CYP2C19 activ,sEH act,CYP2C19 inh,CYP2C9 activ,sEH inhibitor,CYP2C9 inh
COc1ccc2ccccc2c1CN1CCN(C(=O)c2ccccc2)CC1,0.6,-2,42,0.9,0,14
CCc1cccc(OCCCN2C(=O)NC(C)(C)C2=O)c1,0.1,3,92*,0.4,-1,60*
CCCCC(=O)Nc1ccc(NC(=O)CC)cc1OC,0.9,-4,10,0.6,2,40
COC(=O)c1cccc(NC(=O)NC23CC4CC(CC(C4)C2)C3)c1,0.9,13,12,1,-15,2
CCc1ccc(OCC(=O)N/N=C2\CC(=O)c3ccccc32)cc1,0.2,-5,82*,0.6,4,44
Cc1c(Br)cc(C(=O)NCCCN2CCOCC2)c(C)c1C,0.8,0,24,1.6,0,-60
Cc1cc2ccccc2n1CCNC(=O)C1CCCC1,0.1,3,94*,0.5,-1,52*
